Source: PubChem BioAssay
Shown are actives, neighbours in structure and some others; about 4.3% of the full set was active somewhere.
NR3A LBD binder – modulators (binders) of human NR3A ligand-binding domain | AID 1259313 | actives 2.5% (n = 340,000) | Tm shift relative to glycine control, % at 25 µM | NR3A LBD differential scanning fluorimetry, Tm shift; 0% = protein alone, 100% = glycine-bound protein;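 active = melting temperature shift of at least 10% of the positive control shift, at one fixed dose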
rCAG binder – molecules binding r(CAG) RNA repeats | r(CAG) RNA repeat, TO-PRO-1 dye displacement fluorescence | inhibition, % at 3 µM | actives 1.3% (n = 370,000) | AID 651821;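 active = inhibition above the plate cutoff, the mean of all test compounds on that plate plus 3 SD, cut at about 35% in these data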;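 also: 0% = DMSO alone and 100% = 100 µM mitoxantrone as full dye displacement; higher means more dye released from RNA so lower well fluorescence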
FAS-TE inh – FAS thioesterase (human) inhibition. P49327. recombinant FAS-TE, OMFH fluorogenic substrate, fluorescence endpoint. inhibition, % at 15 µM. actives 0.67% (n = 360,000). AID 602261;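 active = compounds whose normalised, plate-corrected inhibition of enzyme fluorescence in the single-dose primary screen is 50% or more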;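 also: 0% = DMSO with enzyme and 100% = substrate without enzyme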
NadD block – inhibitors of Staphylococcus aureus NadD | actives 0.78% (n = 360,000) | inhibition, % at 20 µM | AID 602399 | purified NadD enzyme, colorimetric absorbance read-out; in the data active = inhibition above about 26%
Starred values were filed as active, the others as inactive; x = no result given.

SMILES | NR3A LBD binder | rCAG binder | FAS-TE inh | NadD block
CC(=O)C1=C(NC(=O)c2ccccc2F)C[C@@H]2[C@H]1C2(C)C | 13.6* | -5.3 | 11.5 | -2.5
Cc1c(Cl)cccc1NC(=S)N(CCCN1CCOCC1)Cc1cccs1 | 16.6* | -1.3 | 11.9 | -7.9
CC(=O)c1cccc(NC(=O)Nc2ccc3c(c2)CCC3)c1 | 22.4* | 1.3 | -4.2 | -3.3
COC(=O)C1=C(C)N(Cc2cccc(C(F)(F)F)c2)C(=NCc2ccc(OC)cc2)NC1c1ccccc1C(F)(F)F (centres undefined) | x | 3.6 | x | x
C[C@H]1CN(c2ccc(N3CCN(C(=O)OC(C)(C)C)C[C@@H]3C)cc2C#N)CCN1Cc1ccccc1 | x | 4.5 | x | x
Oc1ccccc1C1CC(c2cccs2)=NC(c2ccc(Cl)cc2)N1 (centres undefined) | 10.1* | 14.9 | 10.4 | -2.6
Cc1ccc(S(=O)(=O)N(Cc2ccc(F)cc2)Cc2ccco2)cc1 | 12.2* | -2.0 | 23.3 | 3.7
O=C(O)c1ccc(CSc2nc(-c3ccc(Cl)cc3)cc(C(F)(F)F)n2)cc1 | 38.2* | 1.6 | -39.5 | 1.2
CC(C)C(=O)N(c1ccc2oc(=O)sc2c1)S(=O)(=O)c1cccs1 | -1.5 | 9.1 | 9.6 | -0.8
O=C(Nc1ccc(Br)c(C(F)(F)F)c1)c1ccccc1 | 7.6 | 2.1 | 42.2 | -6.8
O=C(CSc1nc2nc(-c3cccs3)cc(C(F)(F)F)c2c(=O)[nH]1)Nc1ccc(F)c(F)c1 | 35.1* | 67.6* | 37.0 | 22.2
Cc1ccc(-c2csc(Nc3ccc(S(N)(=O)=O)cc3)n2)o1 | 5.2 | 19.9 | 3.0 | 9.5
O=C(Cc1c[nH]c2ccccc12)Nc1ccc(Nc2cccnc2)c(-c2ccc(-c3ccccc3)cc2F)c1 | x | 18.2 | x | x
COc1cccc2c1C1COC3C4CC(C(=O)O)C(C(C2)N13)N4C (centres undefined) | 14.0* | 5.7 | -7.3 | 3.8
COc1cccc(/C=N/c2sc(Cc3ccccc3)c(C)c2C(N)=O)c1O | -0.3 | 37.1* | -7.0 | 5.1
Cc1cc2c(c(=O)o1)[C@@]1(C(=O)N(C)c3ccccc31)C1=C(CC(C)(C)OC1=O)O2 | x | 0.6 | x | x
Cc1nn(-c2ccccc2)c(Cl)c1/C=N/Nc1ccc(Cl)c(C(=O)O)c1 | -22.1 | 26.1 | 25.8 | -0.9
COc1cc(C(=O)O/N=C(\N)c2cccc([N+](=O)[O-])c2)cc(OC)c1OC | 13.9* | -4.6 | 1.9 | -0.2
Cc1nc(-c2ccccc2)sc1C(=O)NN | 1.3 | 5.4 | -3.7 | 1.0
Cc1ccc(OCC(=O)Nc2cc(C(=O)O)cc(C(=O)O)c2)cc1C | -1.9 | 6.6 | -5.7 | 5.6
Nc1nc2cc3c(cc2cc1C(=O)NCCc1c[nH]c2ccccc12)OCO3 | x | 10.2 | x | x
CCOC(=O)/C(C#N)=C\c1ccc(O)c(OC)c1 | -1.0 | 1.2 | -7.2 | 1.5
COc1cc(NC(=O)c2cc(-c3cccnc3)nc3ccc(Br)cc23)cc(OC)c1 | 10.1* | 4.3 | 0.8 | 8.7
CCc1ccc2oc(C(=O)NCCc3ccc(S(N)(=O)=O)cc3)cc(=O)c2c1 | 14.9* | 3.6 | -5.2 | 0.3
Oc1ccccc1-c1cc(-c2ccc3c(c2)OCCO3)n[nH]1 | 15.5* | 14.3 | 18.4 | -3.5
SMILES | NR3A LBD binder | rCAG binder | FAS-TE inh | NadD block
O=C1NC2(CCCCC2)C(=O)N1CCS(=O)(=O)Oc1ccccc1 | 12.2* | -2.3 | -2.0 | 0.3
COc1ccc2c(Cl)c(C(=O)NN)sc2c1 | -1.1 | 6.7 | -2.4 | 1.9
COc1cc(/C=C2/SC(=S)N(Cc3ccccc3)C2=O)cc(Cl)c1O | 9.0 | 14.3 | -128.0 | 11.9
Oc1ccc(/C=N/Nc2nc(N3CCCCCC3)nc(N3CCCCCC3)n2)c(O)c1 | 14.6* | 24.9 | 38.2 | 21.9
O=C(Nc1cccc(Cl)c1)c1ccc(S(=O)(=O)NCC2CCCO2)cc1 (centres undefined) | 21.1* | 4.5 | 1.3 | -7.5
COCCNC(=S)N(C)[C@H]1C[C@H]2c3[nH]c4c(-c5ccc6c(c5)OCO6)cccc4c3CCN2C[C@H]1[C@H](C)O | x | 9.3 | x | x
Cc1cc(O)cc(=O)n1-c1cc(F)c(F)c(F)c1 | x | 1.0 | x | x
COc1cccc(/C=C2\CC3(OC(=O)C(C)(C)C)CCCN2C3)c1 (centres undefined) | x | 1.5 | x | x
NC(=O)N/N=C\c1cc(Br)ccc1O | -5.4 | 1.4 | -3.8 | -6.7
O=C(Nc1ccc(NC(=O)c2cccs2)cn1)c1ccccc1 | 13.6* | -0.5 | -5.3 | 6.4
CCOc1ccc(-n2c(=S)sc3c(=O)n(-c4ccccc4)c(SC)nc32)cc1 | 0.6 | 1.1 | 25.6 | 8.1
CC(/C=C/c1cccc([N+](=O)[O-])c1)=N/NC(=O)c1cccnc1 | -0.4 | 0.7 | -2.6 | 3.8
Cc1cccc2c(CCNC(=O)c3ccc([N+](=O)[O-])cc3)c[nH]c12 | 17.8* | 6.1 | 30.9 | -4.7
COc1ccc(/C=C/C(=O)Nc2cc(C(F)(F)F)ccc2Cl)cc1 | 14.8* | -3.2 | 19.3 | -5.2
COc1ccc(Cl)cc1C(=O)NNC(=O)c1[nH]c(C)c(C(C)=O)c1C | 15.4* | 9.0 | 5.8 | 6.6
CN(CCO)c1ccc2c(c1)Oc1ccccc1CN(Cc1cn(Cc3ccc(F)cc3)nn1)S2(=O)=O | x | 1.2 | x | x
CC1=CC(c2ccccc2)n2nc(NS(=O)(=O)c3ccc(C)cc3)nc2N1 (centres undefined) | 2.2 | 13.0 | -5.2 | 2.3
COC(=O)Cc1nnn2c1[C@H](C)[C@H](c1ccccc1Br)OC[C@@H]2c1ccccc1 | x | 2.2 | x | x
Nn1c(SCC(=O)Nc2nccs2)nnc1-c1cc(-c2ccccc2)n[nH]1 | x | 2.7 | x | x
COc1ccc(C(=O)NCCc2ccccc2)cc1[N+](=O)[O-] | 2.2 | 1.2 | 12.5 | 1.7
COc1ccc(OC)c(-c2c3cc(O)c(=O)cc-3oc3cc(O)c(O)cc23)c1 | -17.4 | x | -37.0 | 39.0*
Cc1cc(N2CCN(CC(C)(C)O)C[C@H]2C)ccc1N1CCN(Cc2ccccc2)[C@H](C)C1 | x | -2.2 | x | x
O=C(CSCC(=O)Nc1ccccc1)N/N=C/c1c(O)ccc2ccccc12 | 9.3 | 19.0 | 25.9 | 1.1
FC(F)(F)c1ccccc1NC(=S)Nc1cccc(Cl)c1 | 13.9* | -2.0 | -1.0 | -0.5
CCOC(=O)N1CCN(C(=O)CSc2nnc(-c3cc(OC)cc(OC)c3)o2)CC1 | 10.7* | -2.8 | 6.1 | -1.7
SMILES | NR3A LBD binder | rCAG binder | FAS-TE inh | NadD block
COc1c2c(cc(O)c1C(C)=O)OC(C)(C)C=C2 | 0.5 | -0.1 | 4.0 | 0.8
CC(C)CC(COCc1cccc(Cl)c1)N1CCN(C(=O)c2ccc(C(F)(F)F)cc2)CCC1=O (centres undefined) | -9.1 | 0.1 | 35.0 | 2.3
Clc1ccc(/C=N\Nc2ccccc2)cc1 | 10.5* | 0.6 | 19.6 | 1.7
CC(C)NC(=O)N(C)C[C@H]1Oc2ccc(NC(=O)Nc3ccc(C(F)(F)F)cc3)cc2C(=O)N([C@H](C)CO)C[C@@H]1C | -6.7 | -0.8 | -0.9 | 0.4
O=C(Nc1cccc([N+](=O)[O-])c1)c1ccc(CSc2ccccc2)cc1 | 30.8* | 5.5 | 27.3 | 5.9
Oc1ccccc1-c1nc(NCc2ccco2)c2ccccc2n1 | 13.8* | 26.6 | 24.1 | 2.5
CCC1=NN2C(=N)/C(=C/c3ccc(OS(=O)(=O)c4ccccc4)c(OC)c3)C(=O)N=C2S1 | -14.2 | 25.6 | -2.7 | 82.0*
O=C(CSc1nnc(-c2cccc(Cl)c2)n1Cc1ccco1)Nc1ccc2c(c1)OCO2 | x | 5.2 | x | x
Nc1nc(SCC(=O)Nc2ccc(C(F)(F)F)cc2)[nH]c(=O)c1NC(=O)c1ccc(F)c(F)c1 | 27.9* | 1.8 | 1.1 | 2.7
O=C(Nc1ccccc1)c1ccc(S(=O)(=O)NCC2CCCO2)cc1 (centres undefined) | 0.1 | -0.4 | -4.8 | -2.6
COc1cccc(S(=O)(=O)NCc2ccc(C(=O)Nc3cccc(Cl)c3)cc2)c1 | 15.1* | 5.7 | 27.0 | -8.0
Cc1[nH]n(C(N)=S)c(=O)c1N=Nc1ccccc1C(F)(F)F | 10.5* | 9.8 | -1.1 | 10.0
COc1ccccc1-c1cc(-c2ccccc2)nc(SC(C(N)=O)c2ccccc2)c1C#N (centres undefined) | 0.7 | 3.8 | -2.5 | 35.8*
